Consider twelve molecules from PubChem BioAssay (NCATS).

Assay [1] in a line: qHTS Assay for Identifying Gametocytocidal Compounds (AID 743244; active = well fitted curve in the direction sought with a large enough effect;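 note: % is set by controls: 0 for no effect and ±100 for the full control effect; actives lower the fluorescent signal which means gametocytes are killed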). To be noted: P. falciparum 3D7 stage III-V gametocytes, alamarBlue, 72 h; max response: stronger effect = lower value. The method, boiled down:
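Fluorescence at Ex 525/Em 598 nm, recorded 24 h after alamarBlue addition, reports residual metabolic activity of 3D7 gametocytes (stages III–V) following 72 h compound exposure at 37 °C, 5% CO2.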

Assay [2] can be described thus: qHTS profiling of the MIPE4 collection as inhibitors of Plasmodium falciparum (3D7) proliferation (AID 743344).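 Note: scaled between DMSO vehicle wells and 0.29 µM artemisinin as full inhibition.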 To be noted: P. falciparum 3D7 in erythrocytes, SYBR Green DNA fluorescence, 72 h; at 28.5 µM (top of the series) unless noted. The method, boiled down:
(§1)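 Erythrocytes infected with P. falciparum (0.3% parasitemia, 2.5% hematocrit) incubated with compounds 72 h at 37 C, 5% CO2. Lysis with saponin/Triton buffer containing SYBR Green I, overnight at room temperature in the dark; DNA fluorescence (485/535 nm) normalised to 0.29 uM artemisinin and DMSO.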

Assay [3] is described as follows: qHTS profiling of the MIPE4 collection as inhibitors of Plasmodium falciparum (DD2) proliferation (AID 743345). The settings on record: P. falciparum Dd2 in erythrocytes, SYBR Green DNA, 72 h; at 28.5 µM (top of the series) unless noted. The method, boiled down: as §1
A short description of assay [4]: qHTS profiling of the MIPE4 collection as inhibitors of Plasmodium falciparum (DD2) proliferation (Rep 2) (AID 743346). The settings on record: P. falciparum Dd2 in erythrocytes, SYBR Green DNA, 72 h; at 28.5 µM (top of the series) unless noted. The method, boiled down:
as §1

Assay [5] is described as follows: qHTS profiling of the MIPE4 collection as inhibitors of Plasmodium falciparum (HB3) proliferation (AID 743347).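 Note: plate controls were DMSO vehicle wells for no effect and artemisinin wells for full effect.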 To be noted: P. falciparum HB3 in erythrocytes, SYBR Green DNA, 72 h; at 28.5 µM (top of the series) unless noted. The method, boiled down: as §1
The nature of assay [6]: High-throughput drug toxicity screening in the BPDCN cell line Gen2.2 (AID 1224824).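 Note: cells exposed to compounds for 48 h before reading.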 The settings on record: Gen2.2 BPDCN cells; at 45.8 µM (top of the series) unless noted. The method, boiled down:
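CellTiter-Glo luminescence after 48 h compound exposure of Gen2.2 cells; percent activity set with DMSO as 100% and bortezomib (9.2 uM final) as 0%. Cells seeded at 500 per well, RPMI + 10% FBS, 37 °C.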

Structures are written as SMILES. Values joined by “and” are separate entries in the source; they are usually repeats but may differ in a detail not shown here. Equal values may be shown once. Records with an inconclusive call do not appear. Active and inactive are the calls of the source. Unless noted, the rule behind the calls is not given here.

On to `CN(C)c1ccc(O)c2c1C[C@H]1C[C@H]3[C@H](N(C)C)C(=O)C(C(N)=O)=C(O)[C@@]3(O)C(=O)C1=C2O`, for which the max response in assay [1] is -5.16% (inactive) and -5.04% (inactive). The same molecule showed a parasite growth, % of DMSO control in assay [2] of 6.29%. In addition, the parasite growth remaining, % of DMSO control (lower = more inhibition) in assay [3] came out at 9.85%. For the same molecule, the parasite growth, % of control (lower = inhibition) in assay [4] was found to be 6.85%. For the same molecule, the growth, % of control in assay [5] amounted to 6.27%. Besides, in assay [6], the cell viability, % of control (lower = more cytotoxic) amounted to 77.4%.
For the molecule `Cc1ccc(S(=O)(=O)NC(=O)NN2CC3CCCC3C2)cc1` (centres undefined), the max response in assay [1] was 2.23% (inactive). Further, the parasite growth, % of DMSO control in assay [2] worked out at 14%. Also, the parasite growth remaining, % of DMSO control (lower = more inhibition) in assay [3] is 13.9%. The parasite growth, % of control (lower = inhibition) in assay [4] turned out to be 16.9%. Further, in assay [6], the cell viability, % of control (lower = more cytotoxic) stood at 109%.
As for `O=C(O)c1cc(=O)c2c(OCC(O)COc3cccc4oc(C(=O)O)cc(=O)c34)cccc2o1`, the max response in assay [1] was 10.5% (inactive). This molecule yielded a parasite growth, % of DMSO control in assay [2] of 85.2%. Also, the parasite growth remaining, % of DMSO control (lower = more inhibition) in assay [3] came to 96.7%. Besides, the parasite growth, % of control (lower = inhibition) in assay [4] was 106%. Besides, the growth, % of control in assay [5] came out at 81%. Moreover, the cell viability, % of control (lower = more cytotoxic) in assay [6] was 106%.
With `CC1(C)CCC(C)(C)c2cc(NC(=O)c3ccc(C(=O)O)cc3)ccc21`, in assay [1], the max response was 7.33% (inactive). In assay [2], the parasite growth, % of DMSO control came out at 23.1%. Besides, the parasite growth remaining, % of DMSO control (lower = more inhibition) in assay [3] worked out at 86.1%. For the same molecule, the parasite growth, % of control (lower = inhibition) in assay [4] was 27%. The growth, % of control in assay [5] turned out to be 49.3%. The cell viability, % of control (lower = more cytotoxic) in assay [6] came to 73.5%.
On to `COC(=O)N[C@H](C(=O)N[C@@H](Cc1ccccc1)[C@@H](O)CN(Cc1ccc(-c2ccccn2)cc1)NC(=O)[C@@H](NC(=O)OC)C(C)(C)C)C(C)(C)C`, for which the max response in assay [1] was -11.7% (inactive). Also, the parasite growth, % of DMSO control in assay [2] stood at 7.5%. Further, the parasite growth remaining, % of DMSO control (lower = more inhibition) in assay [3] came out at 18.2%. Besides, the parasite growth, % of control (lower = inhibition) in assay [4] was 34.6%. Also, the cell viability, % of control (lower = more cytotoxic) in assay [6] was determined as 159%.
As for `O=c1oc2cc(O)ccc2s1`, in assay [1], the max response is -6.04% (inactive). In addition, in assay [2], the parasite growth, % of DMSO control was 85.1%. Also, the parasite growth remaining, % of DMSO control (lower = more inhibition) in assay [3] amounted to 123%. The parasite growth, % of control (lower = inhibition) in assay [4] came to 54.9%. In assay [5], this molecule yielded a growth, % of control of 99.9%. The cell viability, % of control (lower = more cytotoxic) in assay [6] was determined as 68.5%.
`Cc1cc(=O)oc2cc(O)ccc12`: in assay [1], the max response was 14.2% (inactive). In assay [2], the parasite growth, % of DMSO control was determined as 85.5%. For the same molecule, the parasite growth remaining, % of DMSO control (lower = more inhibition) in assay [3] worked out at 101%. The parasite growth, % of control (lower = inhibition) in assay [4] was determined as 107%. For the same molecule, in assay [5], the growth, % of control worked out at 105%. Also, the cell viability, % of control (lower = more cytotoxic) in assay [6] is 183%.
For `Nc1ncn([C@H]2C[C@H](O)[C@@H](CO)O2)c(=O)n1`, the max response in assay [1] was -3.47% (inactive). This molecule yielded a parasite growth, % of DMSO control in assay [2] of 98%. Besides, in assay [3], the parasite growth remaining, % of DMSO control (lower = more inhibition) amounted to 99.3%. Besides, in assay [4], the parasite growth, % of control (lower = inhibition) turned out to be 91.2%. This molecule also registered a growth, % of control in assay [5] of 81.1%. Further, in assay [6], the cell viability, % of control (lower = more cytotoxic) stood at 125%.
`CN(c1nccc(=O)[nH]1)C1CCN(c2nc3ccccc3n2Cc2ccc(F)cc2)CC1`: in assay [1], the max response was 6.96% (inactive). The same molecule displayed a parasite growth, % of DMSO control in assay [2] of 23.2%. The parasite growth remaining, % of DMSO control (lower = more inhibition) in assay [3] turned out to be 81.9%. Besides, the parasite growth, % of control (lower = inhibition) in assay [4] came out at 23.1%. The cell viability, % of control (lower = more cytotoxic) in assay [6] was 107%.
With `C[Se]CCC(N)C(=O)O` (centres undefined), in assay [1], the max response is -7.98% (inactive). The parasite growth, % of DMSO control in assay [2] was 99.6% [at 57.5 µM]. Further, the parasite growth remaining, % of DMSO control (lower = more inhibition) in assay [3] came to 105% [at 57.5 µM]. For the same molecule, the parasite growth, % of control (lower = inhibition) in assay [4] stood at 135% [at 57.5 µM]. The growth, % of control in assay [5] was determined as 86.5% [at 57.5 µM]. The cell viability, % of control (lower = more cytotoxic) in assay [6] was determined as 170% [at 92.2 µM].
Regarding `C=C(c1ccc(C(=O)O)cc1)c1cc2c(cc1C)C(C)(C)CCC2(C)C`, in assay [1], the max response is 3.99% (inactive). The parasite growth, % of DMSO control in assay [2] was determined as 70%. Further, the parasite growth remaining, % of DMSO control (lower = more inhibition) in assay [3] is 81.7%. For the same molecule, in assay [4], the parasite growth, % of control (lower = inhibition) was 105%. In assay [5], the growth, % of control was 76.8%. The cell viability, % of control (lower = more cytotoxic) in assay [6] came out at 577%.
On to `O=C1c2ccccc2-c2n[nH]c3cccc1c23`, for which the max response in assay [1] is -3.57% (inactive) and 13.7% (inactive). The same molecule had a parasite growth, % of DMSO control in assay [2] of 62.9%. In assay [3], the parasite growth remaining, % of DMSO control (lower = more inhibition) is 93%. Also, in assay [4], the parasite growth, % of control (lower = inhibition) was 87%. For the same molecule, the growth, % of control in assay [5] came to 85.2%. For the same molecule, the cell viability, % of control (lower = more cytotoxic) in assay [6] was found to be 84.7%.
